Data taken from PubChem BioAssay AID1159580 (chemical genetic matrix, 2015).
Hit rate of the full screen: of about 5,500 compounds, about 2,000 (36%) were called active. Another 18% or so got no clear call; they are omitted. Cut-off read from the data, not from the text of the source: active = normalized growth mostly below about 0.91 (no sharp cut-off); inconclusive = no clear call, values can overlap the other calls; inactive = mostly above about 0.92. This is one part of the list.

Test: chemical genetic growth profiling, strain panel (AID 1159580);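 note: tested at 20 µM; growth read once vehicle control cultures reached saturation at 30 °C; 1 = growth at the plate median or of vehicle wells; lower values mean less growth of the strain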
Settings: S. cerevisiae deletion strains, growth OD

Measured: normalized growth

N#Cc1c(Cl)c(Cl)c(Cl)c(Cl)c1C#N
active: locus YAR019C, strain CDC15, stronger effect = lower value 0.625 | locus YBL105C, strain PKC1, stronger effect = lower value 0.734 | locus YBR135W, strain CKS1, stronger effect = lower value 0.721 | locus YBR136W, strain MEC1, stronger effect = lower value 0.716 | locus YBR160W, strain CDC28, stronger effect = lower value 0.726 | locus YDL017W, strain CDC7, stronger effect = lower value 0.722 | locus YDL028C, strain MPS1, stronger effect = lower value 0.488 | locus YDL101C, strain DUN1, stronger effect = lower value 0.789 | locus YDL108W, strain KIN28, stronger effect = lower value 0.707 | locus YDL132W, strain cdc53, stronger effect = lower value 0.588 | locus YDL214C, strain PRR2, stronger effect = lower value 0.392 | locus YDR052C, strain DBF4, stronger effect = lower value 0.77 | locus YDR054C, strain cdc34, stronger effect = lower value 0.235 | locus YDR226W, strain ADK1, stronger effect = lower value 0.693 | locus YDR477W, strain SNF1, stronger effect = lower value 0.283 | locus YER123W, strain YCK3, stronger effect = lower value 0.169 | locus YER133W, strain GLC7, stronger effect = lower value 0.227 | locus YFL009W, strain cdc4, stronger effect = lower value 0.685 | locus YFL029C, strain CAK1, stronger effect = lower value 0.639 | locus YFR003C, strain YPI1, stronger effect = lower value 0.634 | locus YFR019W, strain FAB1, stronger effect = lower value 0.315 | locus YFR028C, strain CDC14, stronger effect = lower value 0.66 | locus YGR040W, strain KSS1, stronger effect = lower value 0.352 | locus YGR052W, strain FMP48, stronger effect = lower value 0.382 | locus YGR092W, strain DBF2, stronger effect = lower value 0.135 | locus YHR030C, strain SLT2, stronger effect = lower value 0.23 | locus YHR079C, strain IRE1, stronger effect = lower value 0.17 | locus YHR082C, strain KSP1, stronger effect = lower value 0.412 | locus YHR205W, strain SCH9, stronger effect = lower value 0.071 | locus YIL147C, strain SLN1, stronger effect = lower value 0.555 | locus YJL095W, strain BCK1, stronger effect = lower value 0.284 | locus YJL157C, strain FAR1, stronger effect = lower value 0.318 | locus YJR016C, strain ILV3, stronger effect = lower value 0.587 | locus YJR066W, strain TOR1 (second series), stronger effect = lower value 0.459 | locus YJR066W, strain TOR1, stronger effect = lower value 0.376 | locus YKL048C, strain ELM1, stronger effect = lower value 0.282 | locus YKL067W, strain YNK1, stronger effect = lower value 0.359 | locus YKL101W, strain HSL1, stronger effect = lower value 0.346 | locus YKL193C, strain SDS22, stronger effect = lower value 0.66 | locus YKL203C, strain TOR2, stronger effect = lower value 0.37 | locus YLR113W, strain HOG1, stronger effect = lower value 0.302 | locus YLR133W, strain CKI1, stronger effect = lower value 0.238 | locus YLR403W, strain SFP1, stronger effect = lower value 0.109 | locus YML070W, strain DAK1, stronger effect = lower value 0.291 | locus YMR001C, strain CDC5, stronger effect = lower value 0.673 | locus YMR205C, strain PFK2 (second series), stronger effect = lower value 0.159 | locus YMR277W, strain FCP1, stronger effect = lower value 0.594 | locus YNL006W, strain LST8, stronger effect = lower value 0.574 | locus YNL020C, strain ARK1, stronger effect = lower value 0.191 | locus YNL161W, strain CBK1, stronger effect = lower value 0.704 | locus YNL183C, strain NPR1, stronger effect = lower value 0.241 | locus YNL207W, strain RIO2, stronger effect = lower value 0.666 | locus YNL222W, strain SSU72, stronger effect = lower value 0.653 | locus YNL307C, strain MCK1 (second series), stronger effect = lower value 0.162 | locus YOL078W, strain AVO1, stronger effect = lower value 0.652 | locus YOL136C, strain PFK27, stronger effect = lower value 0.26 | locus YOR061W, strain CKA2, stronger effect = lower value 0.141 | locus YOR119C, strain RIO1, stronger effect = lower value 0.37 | locus YOR231W, strain MKK1, stronger effect = lower value 0.285 | locus YOR329C, strain SCD5, stronger effect = lower value 0.701 | locus YPL031C, strain PHO85, stronger effect = lower value 0.219 | locus YPL153C, strain RAD53, stronger effect = lower value 0.158 | locus YPL204W, strain HRR25, stronger effect = lower value 0.214 | locus YPL209C, strain IPL1, stronger effect = lower value 0.711 | locus YPL256C, strain CLN2, stronger effect = lower value 0.492 | locus YPR025C, strain CCL1, stronger effect = lower value 0.728 | locus YPR106W, strain ISR1, stronger effect = lower value 0.851 | locus YPR111W, strain DBF20, stronger effect = lower value 0.756 | strain NNK1, stronger effect = lower value 0.747 | strain TSCII, stronger effect = lower value 0.661
